# The supplement of paper PMC10981050
# “And” between values parts separate entries of the source, which are not always exact repeats. Equal values may be shown once. Where a name gives a salt, the structure may show the parent alone.
# Tested on: K562
# Test: cell viability relative to vehicle control; higher = less cytotoxic
# Conditions: 10 µM; SRSF2 genotype: SRSF2 P95H/wt
# How it was run: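 Each screen used CRISPR-edited mutant and wild-type clones from four leukaemia lines. Compounds were acoustically dispensed at a single 10 µM dose, and CellTiter-Glo luminescence was read after 48 h with the supernatant first removed. Viability was analysed in Genedata Screener and given as percent of the on-plate vehicle control.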
row,Compound,cell viability
1,Fc1ccc(Cl)cc1-c1nc(Nc2ccncc2)c2nccnc2n1,86.8% and 88.9%
2,Cc1cccc(Nc2nc(-c3ccncc3)cs2)c1,78.1% and 89.2%
3,COc1cc([C@H]2OC[C@H]3[C@@H]2CO[C@@H]3c2ccc(O[C@@H]3O[C@H](CO)[C@@H](O)[C@H](O)[C@H]3O)c(OC)c2)ccc1O[C@@H]1O[C@H](CO)[C@@H](O)[C@H](O)[C@H]1O [Pinoresinol diglucoside],105% and 104%
4,C1=Cc2ccccc2Nc2ccccc21 [Iminostilbene],101% and 95.4%
5,O=C(O)CSc1nnc(Br)n1-c1ccc(C2CC2)c2ccccc12 [Lesinurad],98.3% and 93.5%
6,CCCCN(Cc1ccc(C(=O)NO)cc1)C(=O)Nc1ccccc1 [Nexturastat A],23.9% and 35.1%
7,CC(C)c1cc2c(N3CCN(C4=NCC(C)(C)S4)CC3)ncnc2s1 [MI-3 (Menin-MLL Inhibitor)],75.8% and 67.2%
8,Clc1ccc(CSC(Cn2ccnc2)c2ccc(Cl)cc2Cl)cc1 (configuration not stated) [Sulconazole Nitrate],57.2% and 61.2%
9,CC1=CC(=O)CC(C)(C)C1=O [Ketoisophorone],98.4% and 92.1%
10,CN1CCc2c(c3ccccc3n2Cc2ccc(C(=O)NO)cc2)C1 [Tubastatin A hydrochloride],77.4% and 88.8%
11,CCC[C@@H]1C[C@@H](C(=O)N[C@@H]([C@H]2O[C@H](SC)[C@H](O)[C@@H](O)[C@H]2O)[C@@H](C)O)N(C)C1 [Lincomycin hydrochloride (Lincocin)],102% and 79.7%
12,COc1cc2c(cc1OC)-c1cc3ccc(OC)c(OC)c3c[n+]1CC2 [Palmatine chloride],82.8% and 81.3%
13,COc1ccc(C(=O)CC2(O)C(=O)Nc3c(Cl)ccc(Cl)c32)cc1 (configuration not stated),16.2% and 28.8%
14,CCNC(=O)Nc1ccc(-c2nc(N3CCOC[C@@H]3C)c3c(n2)C(C)(C)S(=O)(=O)C3)cc1,40% and 38.6%
15,C=C[C@]1(C)C[C@@H](OC(=O)CSCCN(CC)CC)[C@]2(C)[C@H](C)CC[C@]3(CCC(=O)[C@H]32)[C@@H](C)[C@@H]1O [Tiamulin],83.5% and 81.7%
16,Oc1ccc(Nc2nc(-c3ccc(Cl)cc3)cs2)cc1,49.4% and 65.5%
17,CCC1=C[C@@H]2CN(C1)Cc1c([nH]c3ccccc13)[C@@](C(=O)OC)(c1cc3c(cc1OC)N(C)[C@H]1[C@@](O)(C(=O)OC)[C@H](OC(C)=O)[C@]4(CC)C=CCN5CC[C@]31[C@@H]54)C2 [Vinorelbine Tartrate],15% and 35%
18,COc1cc(O)c(C(=O)c2ccccc2)cc1S(=O)(=O)O [Sulisobenzone],99.1% and 89.9%

# Same assay, conditions: 10 µM; SRSF2 genotype: SRSF2 wt/wt
row,Compound,cell viability [%]
1,CCN(Cc1ccncc1)C(=O)C(CO)c1ccccc1 (configuration not stated) [Tropicamide],108
2,CN(C)C1CCN(C(=O)c2ccc(NC(=O)Nc3ccc(-c4nc(N5CCOCC5)nc(N5CCOCC5)n4)cc3)cc2)CC1,26.6
3,COc1cc2nc(N3CCN(C(=O)c4ccco4)CC3)nc(N)c2cc1OC [Prazosin HCl],102
4,O=C(c1cccc(Br)c1)N1CCC(N2CCCC2)CC1,91.6
5,CC(=O)Oc1ccc2c(c1)Oc1cc(OC(C)=O)ccc1C21OC(=O)c2cc(C(=O)ON3C(=O)CCC3=O)ccc21.CC(=O)Oc1ccc2c(c1)Oc1cc(OC(C)=O)ccc1C21OC(=O)c2ccc(C(=O)ON3C(=O)CCC3=O)cc21,99.6
6,CC1(C)S[C@@H]2[C@H](NC(=O)Cc3ccccc3)C(=O)N2[C@H]1C(=O)O [Penicillin G Sodium],99.5
7,CCOc1cc2ncc(C#N)c(Nc3ccc(F)c(Cl)c3)c2cc1NC(=O)/C=C/CN(C)C [Pelitinib (EKB-569)],0.91
8,CC(C)=CCC[C@](C)(O[C@@H]1O[C@H](CO)[C@@H](O)[C@H](O)[C@H]1O)[C@H]1CC[C@]2(C)[C@@H]1[C@H](O)C[C@@H]1[C@@]3(C)CC[C@H](O)C(C)(C)[C@@H]3[C@@H](O[C@@H]3O[C@H](CO)[C@@H](O)[C@H](O)[C@H]3O[C@@H]3O[C@@H](C)[C@H](O)[C@@H](O)[C@H]3O)C[C@]12C [Ginsenoside Re],101
9,C[C@H](CCC(=O)O)[C@H]1CC[C@H]2[C@@H]3[C@@H](O)C[C@@H]4C[C@H](O)CC[C@]4(C)[C@H]3CC[C@]12C [Ursodiol (Actigal Urso)],96.6
10,CCCCOc1nc(N)c2c(n1)N(Cc1cccc(CN3CCCC3)c1)CC(=O)N2,90
11,CCOC(=O)[C@H](CCc1ccccc1)N[C@@H](C)C(=O)N1Cc2cc(OC)c(OC)cc2C[C@H]1C(=O)O [Moexipril HCl],104
12,CS(=O)(=O)c1ccc(C2=C(c3ccccc3)C(=O)OC2)cc1 [Rofecoxib (Vioxx)],93.5
13,CN(CCOc1ccc(CC2SC(=O)NC2=O)cc1)c1ccccn1 (configuration not stated) [Rosiglitazone HCl],97.4
14,Cc1cc(NC(=O)Nc2ccc(N(C)C)cc2)c2cc(F)cc(F)c2n1,93.1
15,CCN(CCCc1ccccc1)CCCc1ccccc1 [Alverine Citrate],80.6
16,COc1ccc(C2CC(=O)c3c(O)cc(OC4OC(COC5OC(C)C(O)C(O)C5O)C(O)C(O)C4O)cc3O2)cc1OC (configuration not stated) [Methyl-Hesperidin],97.8
17,CNC(=O)CN1CCC(Oc2cc3c(Nc4cccc(Cl)c4F)ncnc3cc2OC)CC1,91.9
18,CC1OC(OC2C(CO)OC(OCC3OC(OC(=O)C45CCC(C)(C)CC4C4=CCC6C7(C)CCC(OC8OCC(O)C(O)C8O)C(C)(CO)C7CCC6(C)C4(C)CC5)C(O)C(O)C3O)C(O)C2O)C(O)C(O)C1O (configuration not stated) [Hederacoside D],101
19,C=C[C@@H]1C[C@]1(NC(=O)[C@@H]1C[C@@H](Oc2ncc(OC)c3ccc(Cl)cc23)CN1C(=O)[C@@H](NC(=O)OC(C)(C)C)C(C)(C)C)C(=O)NS(=O)(=O)C1CC1 [Asunaprevir],78.8
20,C=C(Cc1ccccc1Cl)C(=O)OCC,91.8

row,Compound,cell viability [%]
1,O=C(O)C1=C(CSc2nnnn2CS(=O)(=O)O)CS[C@@H]2[C@H](NC(=O)[C@H](O)c3ccccc3)C(=O)N12 [Cefonicid sodium],102
2,Fc1ccc(Cl)cc1-c1nc(Nc2ccncc2)c2nccnc2n1,79.9
3,Cc1cccc(Nc2nc(-c3ccncc3)cs2)c1,70.8
4,COc1cc([C@H]2OC[C@H]3[C@@H]2CO[C@@H]3c2ccc(O[C@@H]3O[C@H](CO)[C@@H](O)[C@H](O)[C@H]3O)c(OC)c2)ccc1O[C@@H]1O[C@H](CO)[C@@H](O)[C@H](O)[C@H]1O [Pinoresinol diglucoside],101
5,C1=Cc2ccccc2Nc2ccccc21 [Iminostilbene],98.1
6,O=C(O)CSc1nnc(Br)n1-c1ccc(C2CC2)c2ccccc12 [Lesinurad],97.5
7,CCCCN(Cc1ccc(C(=O)NO)cc1)C(=O)Nc1ccccc1 [Nexturastat A],45.5
8,CC(C)c1cc2c(N3CCN(C4=NCC(C)(C)S4)CC3)ncnc2s1 [MI-3 (Menin-MLL Inhibitor)],67.3
9,Clc1ccc(CSC(Cn2ccnc2)c2ccc(Cl)cc2Cl)cc1 (configuration not stated) [Sulconazole Nitrate],62.7
10,CC1=CC(=O)CC(C)(C)C1=O [Ketoisophorone],100
11,CN1CCc2c(c3ccccc3n2Cc2ccc(C(=O)NO)cc2)C1 [Tubastatin A hydrochloride],84.6
12,CCC[C@@H]1C[C@@H](C(=O)N[C@@H]([C@H]2O[C@H](SC)[C@H](O)[C@@H](O)[C@H]2O)[C@@H](C)O)N(C)C1 [Lincomycin hydrochloride (Lincocin)],82.2
13,COc1cc2c(cc1OC)-c1cc3ccc(OC)c(OC)c3c[n+]1CC2 [Palmatine chloride],75.1
14,COc1ccc(C(=O)CC2(O)C(=O)Nc3c(Cl)ccc(Cl)c32)cc1 (configuration not stated),27.4
15,CCNC(=O)Nc1ccc(-c2nc(N3CCOC[C@@H]3C)c3c(n2)C(C)(C)S(=O)(=O)C3)cc1,34.4
16,C=C[C@]1(C)C[C@@H](OC(=O)CSCCN(CC)CC)[C@]2(C)[C@H](C)CC[C@]3(CCC(=O)[C@H]32)[C@@H](C)[C@@H]1O [Tiamulin],90.1
17,Oc1ccc(Nc2nc(-c3ccc(Cl)cc3)cs2)cc1,66.4
18,CCC1=C[C@@H]2CN(C1)Cc1c([nH]c3ccccc13)[C@@](C(=O)OC)(c1cc3c(cc1OC)N(C)[C@H]1[C@@](O)(C(=O)OC)[C@H](OC(C)=O)[C@]4(CC)C=CCN5CC[C@]31[C@@H]54)C2 [Vinorelbine Tartrate],31.6
19,COc1cc(O)c(C(=O)c2ccccc2)cc1S(=O)(=O)O [Sulisobenzone],94.3
